# Experimental data taken from PubChem BioAssay (EPA / NIEHS).
# Several values for one entry are separate records, joined by “and”; a condition that tells them apart may be missing. Equal entries are not always repeated. Inconclusive results are not listed. Activity calls are given as the source filed them. Rule for the calls: active = hit-call score of the fitted dose curve at least 0.9, where 1 is the maximum; inconclusive = response in the unintended direction; inactive = score below 0.9.
# Tests used:
# [1] = biological target: human CYP2C9, CYP2C9 (gene 1559) (UniProt P11712); experiment: NVS_ADME_hCYP2C9: NovaScreen (NVS) CYP450-related Enzyme Activity (ADME) Assay for human CYP2C9 (AID 2283108)
# How it was run: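 Fluorescence readout of CYP2C9 activity (SF9-expressed human enzyme) at 0.75 h. The primary screen used 10 uM in duplicate, with concentration-response follow-up for actives; acetonitrile was the negative control.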
# [2] = biological target: Cytochrome P450 3A4 (Homo sapiens) (UniProt P08684); experiment: NVS_ADME_hCYP3A4: NovaScreen (NVS) CYP450-related Enzyme Activity (ADME) Assay for human CYP3A4 (AID 2283110)
# How it was run: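 Compounds screened in duplicate at 10 uM, with follow-up concentration-response for actives, against insect-cell-expressed recombinant enzyme. Activity read by fluorescence 0.33 h after dosing; loss of signal versus acetonitrile control indicates inhibition.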
# [3] = biological target: human Caspase 5 (CASP5), CASP5 (gene 838) (UniProt P51878); experiment: NVS_ENZ_hCASP5: NovaScreen (NVS) Enzymatic Assay for human Caspase 5 (CASP5) (AID 2283137)
# Chain of human Caspase 5 (CASP5), CASP5 (gene 838) (P51878 whole entry, looked up): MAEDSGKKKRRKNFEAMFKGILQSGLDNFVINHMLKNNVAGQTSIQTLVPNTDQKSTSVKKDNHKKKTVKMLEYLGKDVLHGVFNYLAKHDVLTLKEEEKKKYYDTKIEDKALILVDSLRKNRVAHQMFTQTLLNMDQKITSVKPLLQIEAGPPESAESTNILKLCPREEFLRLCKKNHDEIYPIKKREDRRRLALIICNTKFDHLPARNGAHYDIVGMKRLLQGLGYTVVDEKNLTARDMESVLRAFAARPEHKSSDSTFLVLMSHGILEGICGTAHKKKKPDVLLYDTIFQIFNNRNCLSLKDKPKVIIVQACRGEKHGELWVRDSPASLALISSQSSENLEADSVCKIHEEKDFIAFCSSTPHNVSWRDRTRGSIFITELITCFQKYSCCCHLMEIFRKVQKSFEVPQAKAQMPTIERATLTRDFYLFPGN
# How it was run: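 Chemicals were first tested in duplicate at 25 uM against recombinant caspase 5 from E. coli. Activity was read by fluorescence intensity 2 hours after dosing. Those passing a preset inhibition threshold were retested in singleton concentration-response up to 50 uM.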
# [4] = biological target: human AKT serine/threonine Kinase 1 (AKT1), AKT1 (gene 207) (UniProt P31749); experiment: NVS_ENZ_hAKT1: NovaScreen (NVS) Enzymatic Assay for human AKT serine/threonine Kinase 1 (AKT1) (AID 2283138)
# Chain of human AKT serine/threonine Kinase 1 (AKT1), AKT1 (gene 207) (P31749 whole entry, looked up): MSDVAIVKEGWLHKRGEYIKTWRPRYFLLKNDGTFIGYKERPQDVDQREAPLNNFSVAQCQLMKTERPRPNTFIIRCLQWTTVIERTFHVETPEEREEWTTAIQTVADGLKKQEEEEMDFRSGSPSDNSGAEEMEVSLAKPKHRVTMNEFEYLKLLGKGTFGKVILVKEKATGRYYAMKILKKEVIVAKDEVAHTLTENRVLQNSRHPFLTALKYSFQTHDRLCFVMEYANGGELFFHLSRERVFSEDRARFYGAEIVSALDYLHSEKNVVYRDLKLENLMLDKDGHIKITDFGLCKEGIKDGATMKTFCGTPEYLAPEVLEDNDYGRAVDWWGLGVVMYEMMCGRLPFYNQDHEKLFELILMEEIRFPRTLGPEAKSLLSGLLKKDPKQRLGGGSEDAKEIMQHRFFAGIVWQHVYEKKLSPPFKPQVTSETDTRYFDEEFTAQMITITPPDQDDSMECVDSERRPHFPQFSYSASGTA
# How it was run: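 Compounds were first tested in duplicate at 25 uM, and those passing a threshold such as 30% inhibition were run in concentration-response to a maximum of 50 uM. Enzyme activity was measured after 1 h by fluorescence following substrate/product mobility-shift separation.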
# [5] = biological target: human Beta-secretase (BACE), BACE1 (gene 23621) (UniProt P56817); experiment: NVS_ENZ_hBACE: NovaScreen (NVS) Enzymatic Assay for human Beta-secretase (BACE) (AID 2283140);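 note: hits are inhibitors that reduce fluorescent substrate signal versus DMSO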
# Chain of human Beta-secretase (BACE), BACE1 (gene 23621) (P56817 whole entry, looked up): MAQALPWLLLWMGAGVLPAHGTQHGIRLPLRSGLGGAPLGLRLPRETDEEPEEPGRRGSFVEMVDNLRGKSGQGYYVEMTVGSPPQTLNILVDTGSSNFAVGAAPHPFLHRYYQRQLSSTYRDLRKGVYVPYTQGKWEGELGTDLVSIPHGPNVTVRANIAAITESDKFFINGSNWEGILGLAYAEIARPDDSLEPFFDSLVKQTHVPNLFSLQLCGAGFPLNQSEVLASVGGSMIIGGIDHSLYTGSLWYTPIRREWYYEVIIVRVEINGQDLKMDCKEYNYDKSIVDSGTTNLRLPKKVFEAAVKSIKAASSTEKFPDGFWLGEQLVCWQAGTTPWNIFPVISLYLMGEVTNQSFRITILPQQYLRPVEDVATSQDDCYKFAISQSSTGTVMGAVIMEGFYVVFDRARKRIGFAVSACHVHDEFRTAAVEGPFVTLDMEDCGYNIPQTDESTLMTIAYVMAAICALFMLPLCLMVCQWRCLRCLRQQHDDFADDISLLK
# How it was run: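 Fluorescence intensity read-out of protease activity defines this endpoint; signal loss relative to DMSO baseline marks inhibition. Recombinant enzyme from SF9 cells, cell-free format, 1 h exposure. Single-concentration duplicate screen (25 uM) precedes concentration-series follow-up.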
# [6] = biological target: human AKT serine/threonine Kinase 2 (AKT2), AKT2 (gene 208) (UniProt P31751); experiment: NVS_ENZ_hAKT2: NovaScreen (NVS) Enzymatic Assay for human AKT serine/threonine Kinase 2 (AKT2) (AID 2283141)
# How it was run: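 Cell-free fluorescence/electrophoretic mobility shift readout of recombinant human AKT2 activity, 1 h after chemical dosing. Duplicate primary screen at 25 uM, then singleton concentration-response up to 50 uM; loss of signal versus DMSO baseline.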
# [7] = biological target: human Colony Stimulating Factor 1 Receptor (CSF1R), CSF1R (gene 1436) (UniProt P07333); experiment: NVS_ENZ_hCSF1R: NovaScreen (NVS) Enzymatic Assay for human Colony Stimulating Factor 1 Receptor (CSF1R) (AID 2283150)
# Chain of human Colony Stimulating Factor 1 Receptor (CSF1R), CSF1R (gene 1436) (P07333 whole entry, looked up): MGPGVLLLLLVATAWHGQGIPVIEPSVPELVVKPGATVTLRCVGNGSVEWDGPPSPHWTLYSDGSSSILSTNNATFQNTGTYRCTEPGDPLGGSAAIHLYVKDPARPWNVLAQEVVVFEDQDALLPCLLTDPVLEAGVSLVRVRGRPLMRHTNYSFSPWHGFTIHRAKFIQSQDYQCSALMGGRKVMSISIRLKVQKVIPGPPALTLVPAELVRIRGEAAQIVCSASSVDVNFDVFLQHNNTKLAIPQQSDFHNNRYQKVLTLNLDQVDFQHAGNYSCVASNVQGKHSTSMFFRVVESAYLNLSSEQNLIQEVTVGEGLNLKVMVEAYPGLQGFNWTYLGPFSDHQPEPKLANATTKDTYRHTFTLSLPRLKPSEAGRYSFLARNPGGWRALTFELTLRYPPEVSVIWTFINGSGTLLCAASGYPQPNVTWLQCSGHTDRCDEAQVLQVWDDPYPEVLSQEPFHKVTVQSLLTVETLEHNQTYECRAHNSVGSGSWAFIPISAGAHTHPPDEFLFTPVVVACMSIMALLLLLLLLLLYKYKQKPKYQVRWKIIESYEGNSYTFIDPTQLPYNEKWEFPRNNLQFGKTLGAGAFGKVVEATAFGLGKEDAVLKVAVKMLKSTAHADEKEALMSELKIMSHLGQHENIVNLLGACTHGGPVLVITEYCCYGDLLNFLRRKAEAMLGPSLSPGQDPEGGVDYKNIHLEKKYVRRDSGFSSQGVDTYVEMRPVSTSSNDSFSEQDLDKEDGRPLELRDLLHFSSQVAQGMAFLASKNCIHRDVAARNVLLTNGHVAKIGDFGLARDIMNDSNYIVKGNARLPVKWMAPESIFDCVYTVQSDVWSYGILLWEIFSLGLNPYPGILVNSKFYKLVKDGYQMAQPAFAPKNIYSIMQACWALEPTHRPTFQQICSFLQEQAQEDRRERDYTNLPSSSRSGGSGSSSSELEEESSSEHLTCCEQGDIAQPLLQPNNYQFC
# How it was run: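 Compounds screened in duplicate at 25 uM, then concentration-response (top 50 uM) for those passing threshold such as 30% inhibition; recombinant CSF1R activity measured 1 h post-dosing via fluorescent substrate/product mobility-shift separation, loss of signal versus DMSO.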
# [8] = biological target: human Dual Specificity Protein Phosphatase 3 (DUSP3), DUSP3 (gene 1845) (UniProt P51452); experiment: NVS_ENZ_hDUSP3: NovaScreen (NVS) Enzymatic Assay for human Dual Specificity Protein Phosphatase 3 (DUSP3) (AID 2283152);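 note: phosphatase activity of recombinant human DUSP3 on a fluorogenic substrate without cells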
# Chain of human Dual Specificity Protein Phosphatase 3 (DUSP3), DUSP3 (gene 1845) (P51452 whole entry, looked up): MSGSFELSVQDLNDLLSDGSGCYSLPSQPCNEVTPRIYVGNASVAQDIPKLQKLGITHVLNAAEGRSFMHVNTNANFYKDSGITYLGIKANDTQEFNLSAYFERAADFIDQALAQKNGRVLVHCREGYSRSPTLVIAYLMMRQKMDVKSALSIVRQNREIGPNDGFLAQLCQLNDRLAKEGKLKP
# How it was run: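 Cell-free fluorescence-intensity enzyme activity assay with recombinant protein and substrate; loss of signal fitted relative to DMSO baseline. Primary screen in duplicate at 25 uM, actives then run in concentration series; measured 0 h after dosing.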
# [9] = biological target: human Casein Kinase 1-delta (CK1D), CSNK1D (gene 1453) (UniProt P48730); experiment: NVS_ENZ_hCK1D: NovaScreen (NVS) Enzymatic Assay for human Casein Kinase 1-delta (CK1D) (AID 2283148)
# Chain of human Casein Kinase 1-delta (CK1D), CSNK1D (gene 1453) (P48730 whole entry, looked up): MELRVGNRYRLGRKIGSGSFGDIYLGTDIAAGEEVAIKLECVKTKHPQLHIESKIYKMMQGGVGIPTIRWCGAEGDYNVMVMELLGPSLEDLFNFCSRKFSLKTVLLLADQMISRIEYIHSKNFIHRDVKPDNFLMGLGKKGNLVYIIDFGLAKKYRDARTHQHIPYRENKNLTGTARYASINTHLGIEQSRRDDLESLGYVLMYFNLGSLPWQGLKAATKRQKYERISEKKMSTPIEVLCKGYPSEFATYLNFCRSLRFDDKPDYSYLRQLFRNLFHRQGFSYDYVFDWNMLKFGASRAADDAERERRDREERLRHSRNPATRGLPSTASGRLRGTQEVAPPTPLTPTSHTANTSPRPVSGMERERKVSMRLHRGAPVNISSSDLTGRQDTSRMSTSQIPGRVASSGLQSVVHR
# How it was run: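 Recombinant human CK1-delta, cell-free; fluorescent substrate with electrophoretic mobility-shift separation of product, read 1 h after dosing. Single 25 uM duplicate screen, then concentration-response up to 50 uM; loss of signal vs DMSO.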
# [10] = biological target: Cytochrome P450 2C19 (Homo sapiens) (UniProt P33261); experiment: NVS_ADME_hCYP2C19: NovaScreen (NVS) CYP450-related Enzyme Activity (ADME) Assay for human CYP2C19 (AID 2283113);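 for AC50: potency for inhibition seen as loss of fluorescent signal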
# How it was run: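 Cell-free recombinant human CYP2C19 from insect cells, fluorescent substrate; activity read by fluorescence intensity 1 h after dosing. Primary screen in duplicate at 10 uM; actives retested in concentration series. Signal loss versus acetonitrile negative control.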
# Caspase-3 (Homo sapiens) = Caspase-3 (Homo sapiens) (UniProt P42574); experiment: NVS_ENZ_hCASP3: NovaScreen (NVS) Enzymatic Assay for human Caspase 3 (CASP3) (AID 2283139)
# Chain of Caspase-3 (Homo sapiens) (P42574 whole entry, looked up): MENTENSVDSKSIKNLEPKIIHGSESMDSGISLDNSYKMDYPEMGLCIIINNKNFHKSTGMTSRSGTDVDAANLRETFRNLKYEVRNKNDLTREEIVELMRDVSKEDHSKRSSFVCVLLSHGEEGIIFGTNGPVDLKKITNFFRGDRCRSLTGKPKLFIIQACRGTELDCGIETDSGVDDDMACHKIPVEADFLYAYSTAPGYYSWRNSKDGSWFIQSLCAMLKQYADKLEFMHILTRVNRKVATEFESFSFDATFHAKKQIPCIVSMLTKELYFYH
# How it was run: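 Single-concentration screening at 25 uM in duplicate, with concentration-response follow-up to a 50 uM maximum for chemicals passing the threshold. Caspase-3 (human, E. coli-expressed) activity was read as substrate fluorescence after 1 h, with loss of signal relative to DMSO.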
# [11] = biological target: human Caspase 4 (CASP4), CASP4 (gene 837) (UniProt P49662); experiment: NVS_ENZ_hCASP4: NovaScreen (NVS) Enzymatic Assay for human Caspase 4 (CASP4) (AID 2283143)
# Chain of human Caspase 4 (CASP4), CASP4 (gene 837) (P49662 whole entry, looked up): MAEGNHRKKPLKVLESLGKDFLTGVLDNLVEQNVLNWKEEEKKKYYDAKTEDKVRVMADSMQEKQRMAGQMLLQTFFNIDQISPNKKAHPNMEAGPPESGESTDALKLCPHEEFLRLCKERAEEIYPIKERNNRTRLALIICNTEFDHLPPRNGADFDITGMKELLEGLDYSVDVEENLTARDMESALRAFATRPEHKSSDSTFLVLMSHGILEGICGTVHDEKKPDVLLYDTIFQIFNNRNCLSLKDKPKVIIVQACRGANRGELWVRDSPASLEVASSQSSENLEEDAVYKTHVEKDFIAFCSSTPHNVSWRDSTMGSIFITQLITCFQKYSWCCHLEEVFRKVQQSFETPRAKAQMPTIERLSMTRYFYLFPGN
# How it was run: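 Compounds were first tested in duplicate at 25 uM, and hits were titrated singly to a 50 uM maximum. Recombinant protease from E. coli was read by fluorescence 2 h post-dose, and activity loss was fitted against the DMSO baseline.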
# [12] = biological target: human Caspase 8 (CASP8), CASP8 (gene 841) (UniProt Q14790); experiment: NVS_ENZ_hCASP8: NovaScreen (NVS) Enzymatic Assay for human Caspase 8 (CASP8) (AID 2283146)
# Chain of human Caspase 8 (CASP8), CASP8 (gene 841) (Q14790 whole entry, looked up): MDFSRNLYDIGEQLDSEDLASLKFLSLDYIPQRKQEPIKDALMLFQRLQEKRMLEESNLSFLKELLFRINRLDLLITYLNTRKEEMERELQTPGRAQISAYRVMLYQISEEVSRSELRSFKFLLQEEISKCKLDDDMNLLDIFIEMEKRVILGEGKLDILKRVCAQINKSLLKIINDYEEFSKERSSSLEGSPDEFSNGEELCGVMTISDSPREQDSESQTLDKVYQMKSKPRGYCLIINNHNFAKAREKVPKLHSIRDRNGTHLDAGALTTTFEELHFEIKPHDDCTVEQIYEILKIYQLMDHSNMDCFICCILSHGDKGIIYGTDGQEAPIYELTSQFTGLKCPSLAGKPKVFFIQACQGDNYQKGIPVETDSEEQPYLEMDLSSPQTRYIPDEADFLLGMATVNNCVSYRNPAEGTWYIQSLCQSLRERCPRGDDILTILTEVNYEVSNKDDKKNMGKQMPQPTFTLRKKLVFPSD
# How it was run: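 The primary screen tested compounds in duplicate at a single 25 uM concentration, with actives followed up in concentration series. Activity of recombinant (E. coli) protease was measured by fluorescence 1 h post-dose, as signal loss against DMSO.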
# [13] = biological target: rat CYP2A2, Cyp2a2 (gene 24895) (UniProt P15149); experiment: NVS_ADME_rCYP2A2: NovaScreen (NVS) CYP450-related Enzyme Activity (ADME) Assay for rat CYP2A2 (AID 2283116)
# Chain of rat CYP2A2, Cyp2a2 (gene 24895) (P15149 whole entry, looked up): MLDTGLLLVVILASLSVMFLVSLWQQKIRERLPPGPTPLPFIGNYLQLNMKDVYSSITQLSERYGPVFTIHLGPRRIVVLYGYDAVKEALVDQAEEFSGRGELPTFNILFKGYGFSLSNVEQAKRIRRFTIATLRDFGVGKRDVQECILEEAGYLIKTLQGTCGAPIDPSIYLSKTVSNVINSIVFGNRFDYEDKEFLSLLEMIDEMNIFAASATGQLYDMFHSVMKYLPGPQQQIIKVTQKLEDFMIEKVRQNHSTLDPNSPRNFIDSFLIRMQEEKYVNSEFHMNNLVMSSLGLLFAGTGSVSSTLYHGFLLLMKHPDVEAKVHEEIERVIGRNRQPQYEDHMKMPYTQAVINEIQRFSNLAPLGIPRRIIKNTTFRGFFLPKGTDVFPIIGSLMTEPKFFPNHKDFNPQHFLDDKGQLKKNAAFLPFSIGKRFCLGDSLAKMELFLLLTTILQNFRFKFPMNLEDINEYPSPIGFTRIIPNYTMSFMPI
# How it was run: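 Compounds first tested in duplicate at 10 uM, then in singleton concentration series up to 20 uM when over threshold. Activity of the recombinant enzyme read by fluorescence at 0.2 h, normalised to acetonitrile vehicle.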
# rat CYP3A1, gene 25642 = experiment: NVS_ADME_rCYP3A1: NovaScreen (NVS) CYP450-related Enzyme Activity (ADME) Assay for rat CYP3A1 (AID 2283126)
# How it was run: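 Compounds went first at 10 uM duplicate, then to series with 20 uM maximum. Fluorescence from substrate turnover by the recombinant enzyme was measured 0.5 h post-dosing, inhibition scored against acetonitrile vehicle.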
# [14] = biological target: rat CYP3A2, Cyp3a2 (gene 266682) (UniProt P05183); experiment: NVS_ADME_rCYP3A2: NovaScreen (NVS) CYP450-related Enzyme Activity (ADME) Assay for rat CYP3A2 (AID 2283128)
# How it was run: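 Fluorescence readout of extracted rat CYP3A2 activity 0.5 h post-dose, acetonitrile as negative control. Single-point testing in duplicate at 10 uM, followed by concentration series to a 20 uM maximum for actives.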
# [15] = biological target: human Acid Phosphatase 1 (ACP1), ACP1 (gene 52) (UniProt P24666); experiment: NVS_ENZ_hACP1: NovaScreen (NVS) Enzymatic Assay for human Acid Phosphatase 1 (ACP1) (AID 2283136)
# Chain of human Acid Phosphatase 1 (ACP1), ACP1 (gene 52) (P24666 whole entry, looked up): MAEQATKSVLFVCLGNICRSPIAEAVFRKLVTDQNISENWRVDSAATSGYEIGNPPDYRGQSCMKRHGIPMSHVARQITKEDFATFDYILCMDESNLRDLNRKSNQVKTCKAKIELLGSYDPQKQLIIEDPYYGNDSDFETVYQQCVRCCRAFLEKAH
# How it was run: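 Cell-free fluorescence read-out of phosphatase activity, substrate and product separated by mobility shift, taken 1.5 h after compound addition; protein produced in Sf9. Single 25 uM duplicate screen, followed by concentration series for actives, scored as signal loss relative to DMSO.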
# CDK2 (gene 1017) = CDK2 (gene 1017) (UniProt P24941); experiment: NVS_ENZ_hCDK2: NovaScreen (NVS) Enzymatic Assay for human Cyclin-Cependent Kinase 2 (CDK2) (AID 2283144)
# How it was run: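 Compounds screened in duplicate at 25 uM, then in singleton concentration-response to a maximum of 50 uM, against recombinant CDK2; kinase activity read 1 hr after dosing by fluorescence with mobility-shift separation of substrate and product.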
structure (smiles),measurement,setting,value
CCCCc1nc2cccnc2n1Cc1ccc(-c2ccccc2-c2nnn[nH]2)cc1,AC50,[1],2.96 µM (active)
CC1(C)C(=O)NC(=O)N1CO,outcome,[2],inactive
CCC(C)N(C)C(=O)c1cc2ccccc2c(-c2ccccc2Cl)n1 (configuration not stated),AC50,[1],4.2 µM (active)
Cn1cnc2c1c(=O)[nH]c(=O)n2C,outcome,[3],inactive
CCCCCCCCCCCCCCOS(=O)(=O)O,AC50,[3],2.27 µM (active)
same,AC50,[4],14.2 µM (active)
same,AC50,[5],1.77 µM (active)
same,AC50,[6],13.3 µM (active)
same,AC50,[7],9.44 µM (active)
same,AC50,[8],8.15 µM (active)
CC(C)COC(=O)CCCCC(=O)OCC(C)C,AC50,[5],36.1 µM (active)
CC(N)=O,outcome,[9],inactive
Nc1nc(Cl)nc2c1ncn2[C@H]1C[C@H](O)[C@@H](CO)O1,outcome,[7],inactive
C=CCCCCCCCCCCCC,outcome,[9],inactive
Cc1cc(SC2=C(O)C[C@@](CCc3ccc(N)cc3)(C(C)C)OC2=O)c(C(C)(C)C)cc1CO,AC50,[10],7.64 µM (active)
same,outcome,[5],inactive
CCCCCCCC(=O)OC,outcome,Caspase-3 (Homo sapiens),inactive
O=C1c2c(O)cccc2Cc2cccc(O)c21,AC50,[3],0.235 µM (active)
same,outcome,[4],inactive
same,AC50,Caspase-3 (Homo sapiens),13.1 µM (active)
same,AC50,[5],1.22 µM (active)
same,AC50,[6],16 µM (active)
same,AC50,[11],4.5 µM (active)
same,AC50,[12],7.92 µM (active)
CC(=O)O[C@]1(C(C)=O)CC[C@H]2[C@@H]3C=C(Cl)C4=CC(=O)[C@@H]5C[C@@H]5[C@]4(C)[C@H]3CC[C@@]21C,AC50,[13],832 nM (active) and 2.03 µM (active) and 1.28 µM (active)
same,AC50,"rat CYP3A1, gene 25642",1.2 µM (active)
same,AC50,[14],1.42 µM (active)
CCCCCCCCCC[N+](C)(C)[O-],outcome,[10],inactive
CC(C)(C)c1ccccc1,outcome,[5],inactive
COc1ccc(OC(F)(F)F)cc1CN[C@H]1CCCN[C@H]1c1ccccc1,outcome,[15],inactive
same,outcome,[4],inactive
same,outcome,CDK2 (gene 1017),inactive
same,outcome,[9],inactive
same,outcome,[7],inactive
O=Cc1ccccc1C=O,outcome,[3],inactive
CN(C)CCCN1c2ccccc2Sc2ccc(Cl)cc21,outcome,[5],inactive
same,AC50,[8],10.7 µM (active)
CN(C)C(=O)NC1(c2ccccc2)CCN(CCC[C@]2(c3ccc(Cl)c(Cl)c3)CCCN(C(=O)c3ccccc3)C2)CC1,outcome,[9],inactive
same,outcome,[7],inactive
O=C1CCCCC1,outcome,[3],inactive
same,outcome,Caspase-3 (Homo sapiens),inactive
CCc1nc(N)nc(N)c1-c1ccc(Cl)cc1,outcome,[5],inactive
O=C(O)c1[nH]n(-c2ccc(S(=O)(=O)O)cc2)c(=O)c1N=Nc1ccc(S(=O)(=O)O)cc1,outcome,[11],inactive
same,AC50,[12],7.11 µM (active)
CCCC(=O)O,outcome,[4],inactive
O=C(O)CC(O)(CC(=O)O)C(=O)O,outcome,[7],inactive
COC(=O)[C@H]1[C@H]2C[C@@H]3c4[nH]c5cc(OC)ccc5c4CCN3C[C@H]2C[C@@H](OC(=O)c2cc(OC)c(OC)c(OC)c2)[C@@H]1OC,AC50,[10],7.91 µM (active)
same,AC50,[8],24.6 µM (active)
CC(C)c1cccc(C(C)C)c1,AC50,[10],10 µM (active)
same,outcome,[12],inactive
O=C(Oc1ccccc1)c1cccc(C(=O)Oc2ccccc2)c1,outcome,CDK2 (gene 1017),inactive
same,outcome,[9],inactive
